Measured values published in PubChem BioAssay (NCATS).
Inconclusive results are not listed. Active and inactive are the calls of the source. The call rests on the fitted dose curve; in most records, active means well fitted inhibition curve with a large enough effect; inconclusive means small, poorly fitted or top-dose-only effect; inactive means flat fitted curve, though single readings scatter.

Key:
Test in all cases: qHTS profiling for inhibitors of Plasmodium falciparum proliferation (AID 504749); further: nearly all actives have a fitted effect of over 60% in size
Conditions in all cases: P. falciparum in erythrocytes, SYBR Green DNA, 72 h; series mostly up to 28.7 µM
[1] = test system: CP215
Procedure, shortened: (§1)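 Fluorescence of SYBR Green-bound parasite DNA, read at 485/535 nm, served as the growth measure. Infected erythrocytes were cultured with compound 72 h; artemisinin (0.29 uM) and DMSO wells defined the normalization range.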

[2] = test system: CP217
Procedure, shortened: as §1

[3] = test system: CP237
Procedure, shortened: as §1

[4] = test system: CP238
Procedure, shortened: as §1

[5] = test system: CP247
Procedure, shortened: as §1

[6] = test system: CP250
Procedure, shortened: as §1

[7] = test system: CP252
Procedure, shortened: as §1

[8] = test system: CP256
Procedure, shortened: as §1

[9] = test system: CP260
Procedure, shortened: as §1

[10] = test system: CP262
Procedure, shortened: as §1

[11] = test system: CP265
Procedure, shortened: as §1

[12] = test system: CP266
Procedure, shortened: as §1

[13] = test system: CP268
Procedure, shortened: as §1

[14] = test system: CP269
Procedure, shortened: as §1

[15] = test system: CP286
Procedure, shortened: as §1

[16] = test system: CP291
Procedure, shortened: as §1

[17] = test system: CP297
Procedure, shortened: as §1

[18] = test system: CP305
Procedure, shortened: as §1

[19] = test system: CP315
Procedure, shortened: as §1

[20] = test system: CP325
Procedure, shortened: as §1

Measured: outcome

CCc1cccc2c3c([nH]c12)[C@@](CC)(CC(=O)O)OCC3
inactive: [1] | [2] | [3] | [4] | [5] | [6] | [7] | [8] | [9] | [10] | [11] | [12] | [13] | [14] | [15] | [16] | [17] | [18] | [19] | [20]

CCOC(=O)C(CCc1ccccc1)NC(C)C(=O)N1Cc2ccccc2CC1C(=O)O (stereo not given)
inactive: [1] | [2] | [3] | [4] | [5] | [6] | [7] | [8] | [9] | [10] | [11] | [12] | [13] | [14] | [15] | [16] | [17] | [18] | [19] | [20]
